Reference: PubChem BioAssay (Tox21)
Several values for one entry are separate records, joined by “and”; a condition that tells them apart may be missing. Equal entries are not always repeated. A structure can be active in one record and inactive in another. Activity calls are given as the source filed them. Calls follow the shape of the dose curve; as a rule, active = well fitted activation curve with a large enough effect in the repeat runs; inconclusive = weak or mixed curves; inactive = flat fitted curve, though single readings scatter.

Test: A CellTox Green Cytotoxicity Assay to monitor cytotoxicity in HEK293 cells - 0 hour (AID 1224869); also: nearly all actives have a fitted effect of over 50% in size
Conditions: CellTox Green fluorescence; series mostly up to 76.8 µM; cytotoxicity: at the top concentration
Source text: National Center for Advancing Translational Sciences [NCATS]
NIH Chemical Genomics Center [NCGC]
U.S. Environmental Protection Agency [EPA]
National Institutes of Environmental Health Sciences [NIEHS]
National Toxicology Program [NTP]
Cell-based models are critical for drug discovery. Determining the natural cytotoxic effects resulting from test compounds is an essential research activity. A CellTox Green Cytotoxicity Assay to monitor cytotoxicity in real time of continues cell culture during 40 hours of the compound treatment was used to screen Tox21 10K library compounds in Hek293 cells. CellTox Green Cytotoxicity Assay is a nonlytic, homogeneous, biofluorescent method to measure cytotoxicity in cell culture after experimental manipulation. The assay system uses a proprietary asymmetric cyanine dye that is excluded from viable cells but preferentially stains the dead cell's DNA. […] Viable cells produce no appreciable increases in fluorescence. Therefore, the fluorescence signal produced by the binding interaction with dead cell DNA is proportional to cytotoxicity.
The mixture of Hek293 cell suspension and reagents were dispensed at 600cells/6 ul/well in 1536-well tissue culture treated black solid bottom plates using a Multidrop dispenser. After the assay plates were incubated at a 37 C/5% CO2 incubator for 5 hours, 23 nL of compounds dissolved in DMSO, positive and negative controls was transferred to the assay plate by a pintool work station. The plates were incubated at 37 C for 40 hours. The fluorescence intensity were measured at 0h, 8h, 16h, 24h, 32h and 40h time points using ViewLux plate reader during compound treatment.
% is scaled to controls: 0 for no effect and ±100 for the full control effect; potency is read from the fitted curve at half-maximal effect.

Question: Which “cytotoxicity” value does the source give for `C[N+]1(CCC(C(N)=O)(c2ccccc2)c2ccccc2)CCCCC1` here?
Answer: The value was -8.01% [at 35.3 µM] (inactive).

Question: With `[Cl-].[Cl-].[Hg+2]` as the compound, how does the Potency read?
Answer: Its Potency is “inactive”.

Question: With `Nc1ccc2c(c1)Cc1ccccc1-2` as the compound, how does the “cytotoxicity” value read?
Answer: The value was -4.27% (inactive).

Question: Which “cytotoxicity” value does the source give for `O=C(Cc1ccccc1)c1ccccc1` here?
Answer: The value was 1.08% (inactive).

Question: For `CC1(C)CC(=O)CC(C)(C)N1[O]`, which “cytotoxicity” value is on record?
Answer: Its value is 1.54% (inactive).

Question: With `Cc1ccccc1` as the compound, how does the “cytotoxicity” value read?
Answer: The value was -9.49% (inactive).

Question: Which “cytotoxicity” value does the source give for `CC(C)CCCCCCCOC(=O)c1ccccc1C(=O)OCCCCCCCC(C)C` here?
Answer: The value was 4.65% (inactive).

Question: For `CCCCCCCCCCCCN(C)C`, which “cytotoxicity” value is on record?
Answer: The value was 1.4% (inactive).

Question: For `CCCCCBr`, which “cytotoxicity” value is on record?
Answer: Its value is -17.4% (inactive).

Question: With `O=S(=O)(Cl)Cl` as the compound, how does the “cytotoxicity” value read?
Answer: Its value is -0.28% (inactive).

Question: Which “cytotoxicity” value does the source give for `CN(C1CCCCC1)C1CCCCC1` here?
Answer: Its value is 0.967% (inactive).

Question: Which Potency does the source give for `O=C(O)COc1cc(Cl)c(Cl)cc1Cl` here?
Answer: Its Potency is “inactive”.

Question: Which “cytotoxicity” value does the source give for `N#CC1(N=NC2(C#N)CCCCC2)CCCCC1` here?
Answer: Its value is -6.4% (inactive).

Question: Which “cytotoxicity” value does the source give for `N#CC(C#N)=Cc1ccc(O)c(O)c1` here?
Answer: Its value is 22.6% [at 35.3 µM] (inactive).

Question: For `COc1ccc2c(c1OC)C(=O)O[C@H]2[C@@H]1c2cc3c(cc2CCN1C)OCO3`, which “cytotoxicity” value is on record?
Answer: The value was 2.05% [at 35.3 µM] (inactive).

Question: For `CCCCCCCCP(=O)(O)O`, which “cytotoxicity” value is on record?
Answer: The value was -1.83% (inactive).

Question: Which “cytotoxicity” value does the source give for `Cc1cnc(C2=NC(C)(C(C)C)C(=O)N2)c(C(=O)O)c1` (stereo not given) here?
Answer: Its value is 0.518% (inactive).

Question: For `CCCBr`, which “cytotoxicity” value is on record?
Answer: The value was 0.462% (inactive).

Question: With `CC(C)C1(C)N=C(c2ncccc2C(=O)O)NC1=O` (stereo not given) as the compound, how does the “cytotoxicity” value read?
Answer: Its value is 0.271% (inactive).

Question: For `Nc1cccc2ccccc12`, which Potency is on record?
Answer: The Potency was “inactive”.

Question: Which “cytotoxicity” value does the source give for `CC(=O)NNc1ccccc1` here?
Answer: Its value is -0.547% (inactive).

Question: With `Cc1cccc(C)c1NC1=NCCCS1` as the compound, how does the “cytotoxicity” value read?
Answer: The value was -4.41% [at 35.3 µM] (inactive).

Question: For `O=C(Cl)OCCOCCOC(=O)Cl`, which “cytotoxicity” value is on record?
Answer: Its value is 0.3% (inactive).

Question: Which Potency does the source give for `C[Si](Cn1cncn1)(c1ccc(F)cc1)c1ccc(F)cc1` here?
Answer: Its Potency is “inactive”.

Question: With `CCCC[P+](CC)(CCCC)CCCC` (tested in a mixture with another compound) as the compound, how does the “cytotoxicity” value read?
Answer: Its value is 24.7% (inactive).

Question: For `Cc1ccc(N)c(C)c1`, which Potency is on record?
Answer: The Potency was “inactive”.

Question: For `CN(C)c1ccc(N=O)cc1`, which Potency is on record?
Answer: Its Potency is “inactive”.

Question: With `Nc1ccccc1C(=O)OCCc1ccccc1` as the compound, how does the Potency read?
Answer: The Potency was “inactive and 43.6 µM (active)”.

Question: For `CCCCC#N`, which “cytotoxicity” value is on record?
Answer: Its value is -1.15% (inactive).

Question: Which “cytotoxicity” value does the source give for `CCOP(=S)(OCC)SCSc1cc(Cl)ccc1Cl` here?
Answer: The value was -4.21% (inactive).

Question: With `O=C(O)c1cc(I)cc(I)c1I` as the compound, how does the “cytotoxicity” value read?
Answer: The value was -4.58% (inactive).

Question: Which “cytotoxicity” value does the source give for `C[N+](C)(C)CCOC(=O)C(O)(c1ccccc1)c1ccccc1` here?
Answer: The value was 2.03% [at 35.3 µM] (inactive).

Question: Which “cytotoxicity” value does the source give for `CC(C)(C)c1ccc(CCOc2ncnc3ccccc23)cc1` here?
Answer: Its value is 0.382% (inactive).

Question: Which “cytotoxicity” value does the source give for `COC(=O)C1(O)c2ccccc2-c2ccccc21` here?
Answer: Its value is -8.07% (inactive).

Question: With `CN1C[C@H](C(=O)N[C@]2(C)O[C@@]3(O)[C@@H]4CCCN4C(=O)[C@H](Cc4ccccc4)N3C2=O)C=C2c3cccc4[nH]cc(c34)C[C@H]21` as the compound, how does the Potency read?
Answer: The Potency was “inactive”.

Question: With `CC(Oc1cccc(Cl)c1)C(=O)O` (stereo not given) as the compound, how does the “cytotoxicity” value read?
Answer: The value was -5.73% (inactive).

Question: Which “cytotoxicity” value does the source give for `C=CCOC(=O)C(C)(C)OC(=O)c1cc(-n2c(=O)cc(C(F)(F)F)n(C)c2=O)ccc1Cl` here?
Answer: Its value is -7.98% (inactive).

Question: With `C=C(Cl)Cl` as the compound, how does the “cytotoxicity” value read?
Answer: The value was 0.802% (inactive).

Question: Which “cytotoxicity” value does the source give for `CCOP(=S)(S)OCC` here?
Answer: Its value is 1.03% (inactive).

Question: For `C[N+]1(CCF)[C@@H]2CC[C@H]1CC(OC(=O)C(O)(c1ccccc1)c1ccccc1)C2` (stereo not given in full), which “cytotoxicity” value is on record?
Answer: The value was -0.126% [at 35.3 µM] (inactive).
